Test results reported in PubChem BioAssay.

Test system: Fibrinogen (Alexa647-labelled)
Experiment: fibrinogen binders on compound microarrays, profiling panel, artefact control for SMM control-protein annotation, biochemical, small-molecule microarray, 635/667 nm fluorescence (AID 1131);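 note: z-score merges 667 nm fluorescence with per-spot signal-to-noise over triplicate slides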
Conditions: fibrinogen-A647 binding fluorescence, higher = more signal

SMILES	composite z-score
COCCOC(=O)N1C(=O)[C@@]2(c3cc(C#CCC(C(=O)OC)C(=O)OC)ccc31)[C@H](C(N)=O)[C@H]1C(=O)O[C@H](c3ccccc3)[C@H](c3ccccc3)N1[C@@H]2c1ccc(O)cc1	0.92
COc1cc(OC)c(C(O)C2C=CC3C(=O)N(c4ccccc4)C(=O)C3N2Nc2ccc(C(C)C)cc2)cc1Br (stereo not given)	0.885
C#CCN1[C@@H](Cc2ccccc2)C(=O)O[C@H](Cc2ccccc2)[C@@H]1/C=C/C1CC1	-0.287
CN(C)CCCNC(=O)[C@@H]1c2ccccc2C(=O)N(Cc2ccccc2C(F)(F)F)[C@H]1c1ccc(CO)cc1	-0.126
COc1ccc([Si](C)(C)[C@H]2[C@H](CCO)O[C@@]3(C(=O)N(Cc4ccc(NC(=O)[C@H](C)O)cc4)c4ccccc43)[C@@H]2C)cc1	0.68
CCOC(=O)C[C@H]1[C@H](OC(=O)c2ccccc2-c2ccccc2)[C@@H](NC(=O)c2ccc3ccccc3c2)c2cc(OCCCO)ccc2N1C(=O)Cc1ccc(OC)cc1	0.805
COCCCN1C(=O)[C@@]2(c3ccc([N+](=O)[O-])cc3)CC(=O)N(CC34CC5CC(CC(C5)C3)C4)[C@@H]2c2ccc(CO)cc21	-0.753
C=C1C(=O)C=C2CN(C(=O)c3ccccc3)[C@@](Cc3ccc(OC)cc3)(C(=O)OC)[C@@H]12	1.02
C=CCNC(=O)[C@H]1[C@@H]2C(=O)O[C@@H](c3ccccc3)[C@@H](c3ccccc3)N2[C@@H](c2ccc(OCCO)cc2)[C@]12C(=O)Nc1ccccc12	0.861
COCCOC(=O)N1C(=O)[C@@]2(c3ccccc31)[C@H](c1ccc(O)cc1)N1[C@H](c3ccccc3)[C@H](c3ccccc3)OC(=O)[C@H]1[C@@H]2C(=O)N1CCCCCCC1	0.941
C[N+](C)(C)CCCCNC(=O)[C@H]1C[C@H]2C(=O)N[C@@H](Cc3ccccc3)C(=O)N2[C@H]1c1cccc(OCCO)c1	0.578
CC(C)[Si](C#CCCc1ccccc1)(O[C@H](c1ccccc1)c1cn(Cc2ccccc2)nn1)C(C)C	0.642
COc1ccc([Si](C)(C)[C@@H]2[C@@H](CC(=O)N3Cc4ccccc4C[C@H]3CO)O[C@]3(C(=O)N(Cc4cccc(N5CCOC5=O)c4)c4ccccc43)[C@H]2C)cc1	0.0735
CN1C(=O)[C@@H]2[C@@H](CC(COc3ccccc3)=C3[C@@H](CCc4ccccc4)OB(O)C[C@@H]32)C1=O	0.48
COc1cc(C(O)C2C=CC3C(=O)N(c4ccccc4)C(=O)C3N2Nc2ccccc2F)cc(OC)c1OC (stereo not given)	1.03
CCCCN1CC=CC23O[C@@H]4/C=C\CCCOC(=O)C4[C@H]2C(=O)N(C(CO)C(C)C)[C@@H]3C1=O (stereo not given in full)	-0.458
O=C1N(CCS(=O)(=O)c2ccccc2)c2ccccc2C[C@]12N=C(c1ccc(OCCCO)cc1)O[C@@H]2c1ccccc1	0.783
O=C1NC(=O)C2C1C=CC(C(O)c1ccc([N+](=O)[O-])cc1)N2Nc1ccccn1 (stereo not given)	0.0114
O=C1[C@H]2C=C(I)[C@H](C[C@@H]2OCCCCCCO)[C@@]12CO2	-0.312
CN(C)C(=O)[C@]1(Cc2ccccc2)N=C(c2ccc(OCCCO)cc2)O[C@@H]1c1ccccc1CN=[N+]=[N-]	1.02
Cc1ccc(C(C)CC(O)C2C=CC3C(=O)N(C)C(=O)C3N2Nc2ccccc2)o1 (stereo not given)	0.655
CCCCCCc1nc(-c2ccc(-c3ccc(Cl)c(Cl)c3)o2)cc2c1[Si](C(C)C)(C(C)C)OC2	-1.85
CC1CC/C=C\[C@H]2OC34C=CCN(c5ccc(Cl)cc5)C(=O)[C@H]3N(CCCCCCO)C(=O)[C@]4(C)C2C(=O)O1 (stereo not given in full)	-0.87
C=C(CCCC)/C(=C/C[C@H](OC(=O)c1ccncc1)c1cccc(OCCO)c1)c1cnc2ccccc2c1	0.957
C[C@@H]1ON(c2ccccc2)[C@H](c2ccccc2)[C@H]1C(=O)O	0.722
CCOC(=O)C1=CC[C@@H](c2ccc(OC)cc2)N(S(=O)(=O)c2ccc(C)cc2)[C@H]1CC	0.993
COC(=O)[C@@]1(Cc2ccc(OC)cc2)[C@H]2c3cc(C(=O)N(C)C)[nH]c3C[C@H]2CN1C(=O)c1ccccc1	0.804
CCCCC(O)C1C=CC2C(=O)N(c3ccccc3)C(=O)C2N1Nc1ccccc1 (stereo not given)	0.543
CC(C)OC(=O)CC(=O)CC(O)c1cccc([N+](=O)[O-])c1 (stereo not given)	0.438
O=C1NC(=O)C2C1C=CC(C(O)c1ccc(B(O)O)cc1)N2Nc1ccc(Cl)cc1Cl (stereo not given)	0.824
